Laboratory results from PubChem BioAssay (NCI).
About 79,000 compounds went through this panel and 15% of them were active in at least one assay; those are over-represented in the sample as a whole. Values without a mark were called inactive. Activity calls are given as the source filed them. No stated cut-off is given here; in the data, active means growth inhibition above about 70%; inactive means the rest.

Assay: NCI Yeast Anticancer Drug Screen. Data for the mec2-1 strain (AID 157)
Conditions: S. cerevisiae mec2-1 strain, at 11.0 µM, active compounds read high
In short: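 Test agents were screened against the mec2-1 yeast strain, with defined DNA repair or cell cycle alteration. Growth was scored as inhibition against vehicle-only controls.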

SMILES	growth inhibition
CCN(CC)CC[n+]1ccc2c(C)c3[nH]c4ccc(O)cc4c3c(C)c2c1	9%
O=[n+]1c2ccc(Cl)cc2n([O-])c2ccc(Cl)cc21	2%
CCOP(=O)(OCC)C(Cc1ccccc1)N=C(c1ccccc1)c1ccccc1 (stereo not drawn)	18%
CC[C@@]1(O)C(=O)OCc2c1cc1n(c2=O)Cc2cc3c(N)cccc3nc2-1	18%
COC1C=COC2(C)Oc3c(C)c(O)c4c(c3C2=O)/C(=N/C2CCC(O)OC2C)C=C(NC(=O)/C(C)=C\C(=O)C2CC2C(O)C(C)C(O)C(C)C(OC(C)=O)C1C)C4=O (stereo not drawn)	-6%
COc1cc2c(c(OC)c1OC)-c1c(cc3c(c1OC)OCO3)CC(C)C(C)(O)C2OC(=O)c1ccccc1 (stereo not drawn)	16%
O=c1ssc2ncccc12	29%
O=C1C2C(C(=O)N1c1ccc(OCc3ccccc3)cc1)C1c3ccccc3C2C2CCCCN21 (stereo not drawn)	-6%
COc1ccc(-c2cn(-c3ccc(I)cc3)c3ncnc(N)c23)cc1	-5%
CCOC(=O)C(NC(=O)c1ccccc1)(N1CCN(c2cc3c(cc2F)c(=O)c(C(=O)O)cn3C2CC2)CC1)C(F)(F)F (stereo not drawn)	0%
C/C(=N\O)C1CC2C=C(C#N)C1N(Cc1ccccc1)C2 (stereo not drawn)	4%
CC/C(=C(\c1ccccc1)c1ccc(OCCN(C)C)cc1)c1ccccc1	46%
COc1ccccc1N=NC(C(=O)c1ccccc1)C(=O)c1ccccc1	-25%
CC(O)C(O)C(O)C(/C=N\Nc1ccccc1)=N/Nc1ccccc1 (stereo not drawn)	11%
COc1ccc(/C=C2\SC(=S)N(/C=C/c3nc4ccccc4[nH]c3=O)C2=O)cc1OC	17%
N#CN=Nc1cc(Cl)c(N=NC#N)cc1Cl	-18%
Cc1ccc(S(=O)(=O)Oc2cc(Cl)c(Cl)cc2Cl)cc1	-5%
c1ccc2c(c1)Oc1cccc3cccc-2c13	-3%
O=C(c1ccc(Cl)cc1Cl)C(Cl)Cl	-9%
CC(C)C1=CCC2C(=C1)CCC1C(C)(C(=O)O)CCCC21C (stereo not drawn) (tested in a mixture with another compound)	15%

SMILES	growth inhibition
COc1cc(/C=C2\CCc3ccccc3C2=O)cc(OC)c1OC	1%
CC(=O)[O][Bi]([c]1ccccc1)[c]1ccccc1	40%
S=C(N/N=C/c1ccccn1)Nc1ccc(Cl)cc1	-3%
COc1cc(CC2CC(c3ccc4c(c3)OCO4)OC2=O)cc(OC)c1OC (stereo not drawn)	2%
CNC1C(OC2C(OC3C(O)C(O)C(N=C(N)N)C(O)C3N=C(N)N)OC(C)C2(O)CO)OC(CO)C(O)C1O (stereo not drawn)	-3%
NNC(=O)CCc1ccc2ccc3ccccc3c2c1	0%
Oc1ccc2ccccc2c1C(c1ccc(Cl)cc1)c1c(O)ccc2ccccc12	-39%
CCCCN(CCCC)CCSc1ccc(Cl)cc1	-7%
CCC(C)COC(=O)c1ccc(N=Cc2ccc(C=Nc3ccc(C(=O)OCC(C)CC)cc3)cc2)cc1 (stereo not drawn)	3%
CC1(C)C(=O)OC(n2cc(F)c(=O)[nH]c2=O)C1=O (stereo not drawn)	-11%
O=[N+]([O-])CC(SCc1ccccc1)c1ccc2c(c1)OCO2 (stereo not drawn)	76% (active)
COc1cc2c(cc1[N+](=O)[O-])C(=O)C(Br)(Br)CCC2	99% (active)
OCC1OC(OCC(O)C(O)C(O)C(/C=N/Nc2ccccc2)=N/Nc2ccccc2)C(O)C(O)C1O (stereo not drawn)	20%
COc1ccc(N=C2C(=O)Nc3ccc(Br)cc32)cc1	-19%
Cn1c(=O)c2ccccc2c2ccccc21	11%
CC[n+]1ccc2c(C)c3[nH]c4ccc(O)cc4c3c(C)c2c1	0%
CC(=O)ON1C(=O)c2cccc3cccc(c23)C1=O	95% (active)
COc1ccc2ccc3ccccc3c2c1C=O	-6%
OC1CCCc2c1cc1ccc3cccc4ccc2c1c34 (stereo not drawn)	99% (active)

Same assay, conditions: S. cerevisiae mec2-1 strain, at 33.0 µM, active compounds read high

SMILES	growth inhibition
CCN(CC)CC[n+]1ccc2c(C)c3[nH]c4ccc(O)cc4c3c(C)c2c1	8%
O=[n+]1c2ccc(Cl)cc2n([O-])c2ccc(Cl)cc21	9%
CCOP(=O)(OCC)C(Cc1ccccc1)N=C(c1ccccc1)c1ccccc1 (stereo not drawn)	97% (active)
CC[C@@]1(O)C(=O)OCc2c1cc1n(c2=O)Cc2cc3c(N)cccc3nc2-1	23%
COC1C=COC2(C)Oc3c(C)c(O)c4c(c3C2=O)/C(=N/C2CCC(O)OC2C)C=C(NC(=O)/C(C)=C\C(=O)C2CC2C(O)C(C)C(O)C(C)C(OC(C)=O)C1C)C4=O (stereo not drawn)	1%
COc1cc2c(c(OC)c1OC)-c1c(cc3c(c1OC)OCO3)CC(C)C(C)(O)C2OC(=O)c1ccccc1 (stereo not drawn)	12%
O=c1ssc2ncccc12	83% (active)
O=C1C2C(C(=O)N1c1ccc(OCc3ccccc3)cc1)C1c3ccccc3C2C2CCCCN21 (stereo not drawn)	2%
COc1ccc(-c2cn(-c3ccc(I)cc3)c3ncnc(N)c23)cc1	0%
CCOC(=O)C(NC(=O)c1ccccc1)(N1CCN(c2cc3c(cc2F)c(=O)c(C(=O)O)cn3C2CC2)CC1)C(F)(F)F (stereo not drawn)	2%
C/C(=N\O)C1CC2C=C(C#N)C1N(Cc1ccccc1)C2 (stereo not drawn)	4%
CC/C(=C(\c1ccccc1)c1ccc(OCCN(C)C)cc1)c1ccccc1	98% (active)
COc1ccccc1N=NC(C(=O)c1ccccc1)C(=O)c1ccccc1	91% (active)
CC(O)C(O)C(O)C(/C=N\Nc1ccccc1)=N/Nc1ccccc1 (stereo not drawn)	46%
COc1ccc(/C=C2\SC(=S)N(/C=C/c3nc4ccccc4[nH]c3=O)C2=O)cc1OC	66%
N#CN=Nc1cc(Cl)c(N=NC#N)cc1Cl	-3%
Cc1ccc(S(=O)(=O)Oc2cc(Cl)c(Cl)cc2Cl)cc1	-9%
c1ccc2c(c1)Oc1cccc3cccc-2c13	2%
O=C(c1ccc(Cl)cc1Cl)C(Cl)Cl	81% (active)
CC(C)C1=CCC2C(=C1)CCC1C(C)(C(=O)O)CCCC21C (stereo not drawn) (tested in a mixture with another compound)	54%

SMILES	growth inhibition
COc1cc(/C=C2\CCc3ccccc3C2=O)cc(OC)c1OC	22%
CC(=O)[O][Bi]([c]1ccccc1)[c]1ccccc1	90% (active)
S=C(N/N=C/c1ccccn1)Nc1ccc(Cl)cc1	10%
COc1cc(CC2CC(c3ccc4c(c3)OCO4)OC2=O)cc(OC)c1OC (stereo not drawn)	7%
CNC1C(OC2C(OC3C(O)C(O)C(N=C(N)N)C(O)C3N=C(N)N)OC(C)C2(O)CO)OC(CO)C(O)C1O (stereo not drawn)	10%
NNC(=O)CCc1ccc2ccc3ccccc3c2c1	2%
Oc1ccc2ccccc2c1C(c1ccc(Cl)cc1)c1c(O)ccc2ccccc12	56%
CCCCN(CCCC)CCSc1ccc(Cl)cc1	-8%
CCC(C)COC(=O)c1ccc(N=Cc2ccc(C=Nc3ccc(C(=O)OCC(C)CC)cc3)cc2)cc1 (stereo not drawn)	4%
CC1(C)C(=O)OC(n2cc(F)c(=O)[nH]c2=O)C1=O (stereo not drawn)	9%
O=[N+]([O-])CC(SCc1ccccc1)c1ccc2c(c1)OCO2 (stereo not drawn)	98% (active)
COc1cc2c(cc1[N+](=O)[O-])C(=O)C(Br)(Br)CCC2	100% (active)
OCC1OC(OCC(O)C(O)C(O)C(/C=N/Nc2ccccc2)=N/Nc2ccccc2)C(O)C(O)C1O (stereo not drawn)	31%
COc1ccc(N=C2C(=O)Nc3ccc(Br)cc32)cc1	-26%
Cn1c(=O)c2ccccc2c2ccccc21	26%
CC[n+]1ccc2c(C)c3[nH]c4ccc(O)cc4c3c(C)c2c1	6%
CC(=O)ON1C(=O)c2cccc3cccc(c23)C1=O	98% (active)
COc1ccc2ccc3ccccc3c2c1C=O	0%
OC1CCCc2c1cc1ccc3cccc4ccc2c1c34 (stereo not drawn)	96% (active)
